From the supplement of paper PMC6555819

How the values were obtained:
Experiment in all cases: PBM binding z-score (relative to random genomic background probes); higher = stronger binding; sequences stand for … in GC…GCGATTGACAGCGTAGAATGAAGG
[1] = system: FXR:RXRa (NR concentration 270 nM, RXRa partner concentration 90 nM)
Method in brief: (§1)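 Random background probes are the reference for binding z-scores. These scores derive from regression-normalized fluorescence on custom Agilent 4×180K protein-binding microarrays incubated 1 h with ligand-free nuclear receptor dimers. Binding was detected with antibodies against each partner (one per run).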

[2] = system: LXRa:RXRa (NR concentration 270 nM, RXRa partner concentration 90 nM)
Method in brief: as §1

[3] = system: LXRa homodimer (NR concentration 270 nM)
Method in brief: as §1

[4] = system: LXRb:RXRa (NR concentration 270 nM, RXRa partner concentration 90 nM)
Method in brief: as §1

[5] = system: PPARa:RXRa (NR concentration 270 nM, RXRa partner concentration 90 nM)
Method in brief: as §1

[6] = system: PPARg:RXRa (NR concentration 180 nM, RXRa partner concentration 90 nM)
Method in brief: as §1

[7] = system: PPARg:RXRa 270nM:90nM, anti-RXR (NR concentration 270 nM, RXRa partner concentration 90 nM)
Method in brief: as §1

[8] = system: PPARg:RXRa 30nM:10nM, anti-RXR (NR concentration 30 nM, RXRa partner concentration 10 nM)
Method in brief: as §1

[9] = system: PPARg:RXRa 90nM:30nM, anti-RXR (NR concentration 90 nM, RXRa partner concentration 30 nM)
Method in brief: as §1

[10] = system: PPARg:RXRa DBDmut IVT, anti-RXR (DBD mutation: RXRa K156A/R161A, NR concentration 270 nM, RXRa partner concentration 90 nM)
Method in brief: as §1

[11] = system: PPARg:RXRa IVT, anti-PPARg (NR concentration 270 nM, RXRa partner concentration 90 nM)
Method in brief: as §1

[12] = system: PPARg homodimer (NR concentration 180 nM)
Method in brief: as §1

[13] = system: PXR:RXRa (NR concentration 270 nM, RXRa partner concentration 90 nM)
Method in brief: as §1

[14] = system: PXR homodimer (NR concentration 270 nM)
Method in brief: as §1

[15] = system: RARa:RXR (NR concentration 270 nM, RXRa partner concentration 90 nM)
Method in brief: as §1

[16] = system: RARa homodimer (NR concentration 270 nM)
Method in brief: as §1

[17] = system: RARb:RXRa (NR concentration 270 nM, RXRa partner concentration 90 nM)
Method in brief: as §1

Row | Sequence | PBM binding z-score [1] | PBM binding z-score [2] | PBM binding z-score [3] | PBM binding z-score [4] | PBM binding z-score [5] | PBM binding z-score [6] | PBM binding z-score [7] | PBM binding z-score [8] | PBM binding z-score [9] | PBM binding z-score [10] | PBM binding z-score [11] | PBM binding z-score [12] | PBM binding z-score [13] | PBM binding z-score [14] | PBM binding z-score [15] | PBM binding z-score [16] | PBM binding z-score [17]
1 | TCGAGTAGGTTAAGGGGGCATTCAGGGATGAAGA | 2.95 | 2.79 | 1.01 | 4.58 | 3.99 | 5.19 | 5.78 | 3.91 | 5.72 | 4.21 | 4.69 | 2.85 | 2.67 | 1.9 | 2.87 | 1.41 | 2.47
2 | TCCAGTAGGTTACGGGGGCATTCAGGGATGAAGA | 3.09 | 3.47 | 1.18 | 5.7 | 4.68 | 7.15 | 6.28 | 5.22 | 6.53 | 5.86 | 6.84 | 2.22 | 3.68 | 1.9 | 3.51 | 0.616 | 2.97
3 | CCGAGTAGGTTAGGAGGGGGCATTCAGTGCGAAT | 2.47 | 4.27 | 1.19 | 5.24 | 2.86 | 1.74 | 2.65 | 1.44 | 2.24 | 3.01 | 4.36 | 2.59 | 4.53 | 6.27 | 2.88 | 0.952 | 2.06
4 | CTATGTTGGTTAAGGGGGTCATTCAGTTTGAAAG | 4.6 | 4.68 | 3.82 | 6.28 | 5.26 | 4.14 | 5.2 | 2.97 | 4.57 | 3.11 | 5.29 | 4.17 | 5.75 | 10.8 | 5.62 | 4.36 | 3.51
5 | CCGAGTAGGTTACGAGGAGGCATTCAGTGCGAAT | -0.167 | 4.4 | -0.319 | 0.864 | 1.26 | 0.943 | 1.25 | -0.283 | 0.832 | 4.34 | 3.39 | -0.438 | 0.196 | -0.429 | 0.244 | -0.663 | 0.685
6 | CCGAGTAGGTTACGAGGGAGCATTCAGTGCGAAT | -0.0908 | 3.55 | -0.145 | 1.05 | 1.52 | 1.15 | 1.55 | 0.0513 | 0.563 | 4.73 | 3.51 | 0.106 | 0.602 | 0.000491 | 0.506 | -0.145 | 0.887
7 | CCGAGTAGGTTCCGAGGGGGCATTCAGTGCGAAT | 0.618 | 1.8 | 1.32 | 4.15 | 2.04 | -0.00423 | 1.42 | 0.548 | 0.958 | 1.28 | 2.13 | 1.1 |  | 6.61 | 2.14 | 0.637 | 1.3
8 | TCGAGTAGGTTCCGGGGGCATTCAGGGATGAAGA | 2.36 | 1.8 | 0.316 | 4.06 | 2.5 | 0.485 | 2.22 | 1.38 | 2.24 | 1.44 | 2.23 | 1.05 | 2.68 | 1.13 | 1.96 | -0.469 | 1.17
9 | CCGAGTAAGTTACGAGGGGGCATTCAGTGCGAAT | 0.776 | 3.84 | 0.71 | 3.69 | 1.99 | -0.0159 | 1.15 | 0.0165 | 0.85 | 0.778 | 0.899 | 0.949 |  | 4.68 | 2.13 | 0.219 | 1.09
10 | TCGAGTAGGTTACCGGGGCATTCAGGGATGAAGA | 0.549 | 0.561 | -0.39 | 0.585 | 2.27 | 2.79 | 2.86 | 1.46 | 2 | 3.7 | 4.46 | 0.533 | 0.554 | -0.524 | 0.534 | -0.856 | 1.22
11 | CTATGTAGGTTAAAGGGGTCATTCAGTTTGAAAG | 6.38 | 5.21 | 4.18 | 5.82 | 6.43 | 9.57 | 8.21 | 7.05 | 8.61 | 7.95 | 7.63 | 7.13 |  | 13 |  | 1.99 | 3.87
12 | CCGAGTAGGTTACGAGGGGGCATTCTGTGCGAAT | 2.88 | 7.2 | 1.77 | 6.24 | 3.38 | 2.22 | 3.46 | 0.457 | 2.35 | 4.91 | 4.3 | 2.19 | 4.42 | 1.05 | 3.12 | 0.262 | 2.01
13 | CCATGTAGGTTAAGGGGGTCATTCAGTTTGAAAG | 4.98 | 4.71 | 3.76 | 6.22 | 5.88 | 7.38 | 7.13 | 4.55 | 6.52 | 5.55 | 6.99 | 4.47 | 5.83 | 12.1 | 5.82 | 2.79 | 3.46
14 | CCGAGTAGATTACGAGGGGGCATTCAGTGCGAAT | 0.841 | 2.24 | 0.791 | 3.36 | 1.75 | 0.167 | 0.849 | 0.0804 | 0.742 | 0.434 | 0.871 | 0.638 | 2.73 | 3.64 | 1.79 | -0.0773 | 0.973
15 | CCGAGTAGGTTACGAGGCGGCATTCAGTGCGAAT | -0.0338 | 0.596 | -0.363 | -0.1 | 1.06 | 0.984 | 1.28 | -0.404 | 0.408 | 4.1 | 3.3 | 0.605 | -0.147 | -0.255 | 0.2 | -0.448 | 0.768
16 | CTATGTAGGTTAACGGGGTCATTCAGTTTGAAAG | 5.18 | 5.6 | 2.97 | 5.87 | 6.19 | 7.77 | 6.92 | 4.45 | 6.47 | 7.65 | 7.78 | 2.41 |  | 12.2 | 6.06 | 0.661 | 3.57
17 | TCGAGTAGGTTACGGGGGCATCCAGGGATGAAGA | 2.12 | 2.55 | 0.293 | 4.73 | 4.35 | 6.04 | 6.05 | 3.04 | 5.24 | 5.07 | 5.83 | 2.37 |  | 1.02 | 3.31 | 0.18 | 2.46
18 | TTGAGTAGGTTACGGGGGCATTCAGGGATGAAGA | 3.06 | 3.3 | 1.18 | 5.2 | 4.63 | 7.11 | 6.44 | 4.81 | 5.83 | 6.29 | 6.86 | 5.24 | 3.31 | 3.21 | 3.81 | 2.56 | 2.9
19 | CCGAGTAGGTCACGAGGGGGCATTCAGTGCGAAT | 6.09 | 6.71 | 1.59 | 6.56 | 5.66 | 7.8 | 7.12 | 4.32 | 6.72 | 6.96 | 7.42 | 2.44 |  | 4.34 | 4.38 | 1.07 | 4.58
20 | CTATGTAGGTTAAGGGGGTCATTCGGTTTGAAAG | 5.21 | 4.84 | 2.94 | 6.16 | 6.15 | 8.47 | 7.83 | 6.21 | 7.86 | 6.81 | 7.73 | 4.23 | 5.97 | 12.4 | 6.04 | 1.33 | 3.54
21 | TCGAGTAGTTTACGGGGGCATTCAGGGATGAAGA | 1.17 | 2.22 | 0.776 | 4.38 | 2.69 | 1.11 | 2.83 | 2.71 | 2.91 | 2.03 | 3.22 | 0.685 | 2.74 | 1.47 | 2.36 | -0.25 | 2
22 | CCGAGTAGGTTACGAGGGCGCATTCAGTGCGAAT | 0.0416 | 1.77 | -0.35 | 0.425 | 1.72 | 2.6 | 2.55 | -0.0123 | 1.62 | 4.97 | 4.85 | -0.00528 | 0.483 | -0.379 |  | -0.752 | 1.29
23 | CTATGTAGGTTGAGGGGGTCATTCAGTTTGAAAG | 4.59 | 4.82 | 2 | 6.24 | 5.54 | 4.5 | 5.93 | 2.9 | 5.21 | 3.98 | 5.16 | 3.25 | 5.67 | 10.2 | 5.29 | 2.23 | 3.4
24 | CCGAGTAGGTTACGAGGGGGCATTGAGTGCGAAT | 2.26 | 7.11 | 1.25 | 6.12 | 3.55 | 2.61 | 3.24 | 1.03 | 2.58 | 4.78 | 4.42 | 1.95 | 5.05 | 8.74 | 2.91 | 0.485 | 2.02
25 | CTATGTAGGTTAAGAGGGTCATTCAGTTTGAAAG | 2.95 | 3.05 | 1.07 | 2.93 | 4.89 | 5.88 | 5.47 | 2.95 | 4.99 | 7.34 | 7.14 | 2.35 | 3.96 | 5.84 | 3.56 | 0.734 | 2.63
26 | TCGAGTAGGTTACGGGGTCATTCAGGGATGAAGA | 6.23 | 5.46 | 1.76 | 5.33 | 6.21 | 8.14 | 6.68 | 4.18 | 5.91 | 5.23 | 6.24 | 2.46 |  | 2.57 |  | 0.377 | 3.87
27 | TCGGGTAGGTTACGGGGGCATTCAGGGATGAAGA | 3.9 | 4.06 | 2.17 | 5.75 | 4.69 | 5.73 | 5.54 | 3.74 | 4.7 | 4.27 | 6.24 | 3.68 | 4.2 | 3.72 | 4.12 | 1.88 | 3.35
28 | CCGAGTAGGTTACAAGGGGGCATTCAGTGCGAAT | 2.05 | 7.37 | 2.35 | 6.52 | 3.41 | 2.25 | 3.68 | 0.773 | 2.98 | 4.32 | 4.29 | 1.99 | 4.6 | 5.19 | 3 | 0.759 | 2.17
